From a collection of fitness landscapes (doi:10.1016/j.celrep.2020.107928)
In all, about 81,000 sequences were measured (“one-hybrid fitness for binding parS DNA”: median about -0.17, highest 2% from about 0.51 on). The list comes from a sample in which the highest values are over-represented; it also holds similar and randomly drawn sequences.

B1: Caulobacter ParB omega fusion; a variant is named by its letters at X, in order, B8GW30 (parent)
chain: MESVVVGEPGMSEGRRGLGRGLSALLGEVDAAPAQAPGEQLGGSREAPIEILQRNPDQPRRTFREEDLEDLSNSIREKGVLQPILVRPSPDTAGEYQIVAGERAWRAAQRAGLKTVPIMVRELDDLAVLEIGIIENVQRADLNVLEEALSYKVLMEKFERTQENIAQTIGKSXSHVANXMRLLXLPDEVQSYLVSGELTAXHARAIAAAADPVALAKQIIEGGLSVRETEALARKAPNLSAGKSKGGRPPRVKDTDTQALESDLSSVLGLDVSIDHRGSTGTLTITYATLEQLDDLCNRLTRGI

Variants of: B1
Test: one-hybrid fitness for binding parS DNA (scaled: cognate 1, non-cognate 0); higher = stronger binding
Settings: with parS DNA site
In short: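 In E. coli USO, a HIS3 reporter with its site placed 19 bp from the promoter was used to select Caulobacter ParB variants randomised at four specificity codons. Growth lasted 48 hours at 37°C on histidine-free M9 containing 0.1 mM IPTG and 5 mM 3-AT. Fitness was taken as the log change in variant-to-wild-type read ratio from Illumina sequencing of pre- and post-selection plasmids, rescaled between the non-cognate and cognate sites.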

LAAP and QDYS cannot be ordered by “one-hybrid fitness for binding parS DNA” value: at most 0.2 for the first, at most 0.2 for the second.

QTCI and PSAR cannot be ordered by “one-hybrid fitness for binding parS DNA” value: at most 0.2 for the first, at most 0.2 for the second.

HTSF and AANC cannot be ordered by “one-hybrid fitness for binding parS DNA” value: at most 0.2 for the first, at most 0.2 for the second.

Compared with RVIK, RVPG is higher in “one-hybrid fitness for binding parS DNA” value: at most 0.2 for the first, 0.691 for the second.

Going from RVIM to RVPQ, the “one-hybrid fitness for binding parS DNA” value falls from 0.261 to at most 0.2.

First: RVIG
Second: RVPR
The “one-hybrid fitness for binding parS DNA” value of the first is higher: 0.904 for the first, at most 0.2 for the second.

HAGS and VNPV cannot be ordered by “one-hybrid fitness for binding parS DNA” value: at most 0.2 for the first, at most 0.2 for the second.

WRYW and TQTI cannot be ordered by “one-hybrid fitness for binding parS DNA” value: at most 0.2 for the first, at most 0.2 for the second.

FACF and RMID cannot be ordered by “one-hybrid fitness for binding parS DNA” value: at most 0.2 for the first, at most 0.2 for the second.

Compared with RMIS, RMPS is lower in “one-hybrid fitness for binding parS DNA” value: 0.997 for the first, 0.889 for the second.

First: RMIN
Second: RMPD
The “one-hybrid fitness for binding parS DNA” value of the first is higher: 0.327 for the first, at most 0.2 for the second.

Going from RMPN to FTGR, the “one-hybrid fitness for binding parS DNA” value falls from 0.262 to at most 0.2.

QRNV and PRGY cannot be ordered by “one-hybrid fitness for binding parS DNA” value: at most 0.2 for the first, at most 0.2 for the second.

VCNT and KCVG cannot be ordered by “one-hybrid fitness for binding parS DNA” value: at most 0.2 for the first, at most 0.2 for the second.

DLRC and PRLY cannot be ordered by “one-hybrid fitness for binding parS DNA” value: at most 0.2 for the first, at most 0.2 for the second.

First: RWEF
Second: RWES
The “one-hybrid fitness for binding parS DNA” value of the first is lower: at most 0.2 for the first, 0.712 for the second.

RWEI and RWEN cannot be ordered by “one-hybrid fitness for binding parS DNA” value: at most 0.2 for the first, at most 0.2 for the second.

First: RWEG
Second: RWEM
The “one-hybrid fitness for binding parS DNA” value of the first is higher: 0.563 for the first, at most 0.2 for the second.

Going from RWEK to RWEC, the “one-hybrid fitness for binding parS DNA” value rises from at most 0.2 to 0.556.

First: RWEA
Second: DQQE
The “one-hybrid fitness for binding parS DNA” value of the first is higher: 0.301 for the first, at most 0.2 for the second.

CPRM and KRDI cannot be ordered by “one-hybrid fitness for binding parS DNA” value: at most 0.2 for the first, at most 0.2 for the second.

DGLW and SLYE cannot be ordered by “one-hybrid fitness for binding parS DNA” value: at most 0.2 for the first, at most 0.2 for the second.

NVQI and QQQV cannot be ordered by “one-hybrid fitness for binding parS DNA” value: at most 0.2 for the first, at most 0.2 for the second.

WSWS and QFTQ cannot be ordered by “one-hybrid fitness for binding parS DNA” value: at most 0.2 for the first, at most 0.2 for the second.

VLWE and PVLP cannot be ordered by “one-hybrid fitness for binding parS DNA” value: at most 0.2 for the first, at most 0.2 for the second.

Going from RYND to RYNH, the “one-hybrid fitness for binding parS DNA” value falls from 0.213 to at most 0.2.

Compared with RYNS, RYDS is higher in “one-hybrid fitness for binding parS DNA” value: 0.872 for the first, 0.987 for the second.

Going from RYDD to RYDN, the “one-hybrid fitness for binding parS DNA” value rises from at most 0.2 to 0.407.

EDLC and ANQD cannot be ordered by “one-hybrid fitness for binding parS DNA” value: at most 0.2 for the first, at most 0.2 for the second.

TARG and KMSG cannot be ordered by “one-hybrid fitness for binding parS DNA” value: at most 0.2 for the first, at most 0.2 for the second.

Compared with RYEP, RYEY is higher in “one-hybrid fitness for binding parS DNA” value: at most 0.2 for the first, 0.434 for the second.

Compared with RYEN, RYED is lower in “one-hybrid fitness for binding parS DNA” value: 0.348 for the first, at most 0.2 for the second.

Going from RYEM to RYES, the “one-hybrid fitness for binding parS DNA” value rises from 0.275 to 0.975.

First: RYEH
Second: RYEG
The “one-hybrid fitness for binding parS DNA” value of the first is lower: at most 0.2 for the first, 0.901 for the second.

Going from RYEC to RYET, the “one-hybrid fitness for binding parS DNA” value falls from 0.926 to 0.772.

Compared with RYEK, RYEF is higher in “one-hybrid fitness for binding parS DNA” value: at most 0.2 for the first, 0.236 for the second.

PNCQ and QNHC cannot be ordered by “one-hybrid fitness for binding parS DNA” value: at most 0.2 for the first, at most 0.2 for the second.

Going from RNEA to CLSL, the “one-hybrid fitness for binding parS DNA” value falls from 0.253 to at most 0.2.

SSKF and VNMC cannot be ordered by “one-hybrid fitness for binding parS DNA” value: at most 0.2 for the first, at most 0.2 for the second.

Compared with RMFC, RMFN is lower in “one-hybrid fitness for binding parS DNA” value: 0.966 for the first, 0.459 for the second.

Compared with RMAC, RMAF is lower in “one-hybrid fitness for binding parS DNA” value: 0.994 for the first, 0.253 for the second.

RMAK and RMFR cannot be ordered by “one-hybrid fitness for binding parS DNA” value: at most 0.2 for the first, at most 0.2 for the second.

MTRT and LSYV cannot be ordered by “one-hybrid fitness for binding parS DNA” value: at most 0.2 for the first, at most 0.2 for the second.

LACS and RKNH cannot be ordered by “one-hybrid fitness for binding parS DNA” value: at most 0.2 for the first, at most 0.2 for the second.

Compared with RKNN, RKDS is higher in “one-hybrid fitness for binding parS DNA” value: 0.327 for the first, 0.886 for the second.

Going from RKNS to RKDD, the “one-hybrid fitness for binding parS DNA” value falls from 0.766 to at most 0.2.

RKDP and QQTE cannot be ordered by “one-hybrid fitness for binding parS DNA” value: at most 0.2 for the first, at most 0.2 for the second.

TVLW and QYWT cannot be ordered by “one-hybrid fitness for binding parS DNA” value: at most 0.2 for the first, at most 0.2 for the second.

Going from AHYS to RWFC, the “one-hybrid fitness for binding parS DNA” value rises from at most 0.2 to 0.6.

RWFR and RWAP cannot be ordered by “one-hybrid fitness for binding parS DNA” value: at most 0.2 for the first, at most 0.2 for the second.

First: RWAC
Second: RWFM
The “one-hybrid fitness for binding parS DNA” value of the first is higher: 0.721 for the first, at most 0.2 for the second.

RWAH and HYMG cannot be ordered by “one-hybrid fitness for binding parS DNA” value: at most 0.2 for the first, at most 0.2 for the second.

CCLT and HCNG cannot be ordered by “one-hybrid fitness for binding parS DNA” value: at most 0.2 for the first, at most 0.2 for the second.

First: RVFC
Second: RVAP
The “one-hybrid fitness for binding parS DNA” value of the first is higher: 0.972 for the first, at most 0.2 for the second.

Compared with RVFF, RVAD is lower in “one-hybrid fitness for binding parS DNA” value: 0.303 for the first, at most 0.2 for the second.

First: RVAC
Second: RVFR
The “one-hybrid fitness for binding parS DNA” value of the first is higher: 0.982 for the first, at most 0.2 for the second.

YKSS and DLKY cannot be ordered by “one-hybrid fitness for binding parS DNA” value: at most 0.2 for the first, at most 0.2 for the second.

Compared with KPVK, RTKF is higher in “one-hybrid fitness for binding parS DNA” value: at most 0.2 for the first, 0.734 for the second.

Compared with RSKF, RCKF is higher in “one-hybrid fitness for binding parS DNA” value: 0.35 for the first, 0.541 for the second.

Going from RTYF to RPKF, the “one-hybrid fitness for binding parS DNA” value falls from 0.259 to at most 0.2.

First: RTVF
Second: RTRF
The “one-hybrid fitness for binding parS DNA” value of the first is lower: at most 0.2 for the first, 0.627 for the second.

RTDF and RWHR cannot be ordered by “one-hybrid fitness for binding parS DNA” value: at most 0.2 for the first, at most 0.2 for the second.

RPGM and VKLS cannot be ordered by “one-hybrid fitness for binding parS DNA” value: at most 0.2 for the first, at most 0.2 for the second.

EMNC and QAGG cannot be ordered by “one-hybrid fitness for binding parS DNA” value: at most 0.2 for the first, at most 0.2 for the second.

VSVK and LNGG cannot be ordered by “one-hybrid fitness for binding parS DNA” value: at most 0.2 for the first, at most 0.2 for the second.

Going from RVIS to RVIP, the “one-hybrid fitness for binding parS DNA” value falls from 0.981 to at most 0.2.

RVPP and RVID cannot be ordered by “one-hybrid fitness for binding parS DNA” value: at most 0.2 for the first, at most 0.2 for the second.

Going from RVPD to RVPS, the “one-hybrid fitness for binding parS DNA” value rises from at most 0.2 to 0.812.

PTIM and CNLM cannot be ordered by “one-hybrid fitness for binding parS DNA” value: at most 0.2 for the first, at most 0.2 for the second.

LLRY and EDTE cannot be ordered by “one-hybrid fitness for binding parS DNA” value: at most 0.2 for the first, at most 0.2 for the second.

Going from RCNG to RSDG, the “one-hybrid fitness for binding parS DNA” value falls from 0.966 to 0.84.

First: RPNG
Second: RSYG
The “one-hybrid fitness for binding parS DNA” value of the first is lower: at most 0.2 for the first, 0.991 for the second.

Compared with RSYR, RENG is higher in “one-hybrid fitness for binding parS DNA” value: at most 0.2 for the first, 0.302 for the second.

Going from RSNG to RSNK, the “one-hybrid fitness for binding parS DNA” value falls from 1 to at most 0.2.

Compared with REDG, RSYF is higher in “one-hybrid fitness for binding parS DNA” value: at most 0.2 for the first, 0.233 for the second.

RDNG and RSDF cannot be ordered by “one-hybrid fitness for binding parS DNA” value: at most 0.2 for the first, at most 0.2 for the second.

YWPS was tested, and the “one-hybrid fitness for binding parS DNA” value was at most 0.2.
